According to PubChem BioAssay (NCI):
Compounds without any hit were thinned out: in the full panel of roughly 83,000, 20% have a hit.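 Activity criterion: percent growth below 10, measured after cells in 96-well plates were exposed to a single compound concentration for 48 hours.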 A number with no mark means an inactive call. Activity calls are given as the source filed them.

Tests used:
Assay in all cases: NCI-60 one-dose screen, 48 h (100 = growth as untreated, 0 = no growth, -100 = all killed)
Conditions in all cases: 10 µM unless noted
NCI-H23 lung = test system: NCI-H23 lung
NCI-H226 lung = test system: NCI-H226 lung
NCI-H322M lung = test system: NCI-H322M lung
HOP-62 NSCLC = test system: HOP-62 NSCLC
NCI-H460 lung = test system: NCI-H460 lung
HOP-92 NSCLC = test system: HOP-92 NSCLC
NCI-H522 lung = test system: NCI-H522 lung
A549/ATCC NSCLC = test system: A549/ATCC NSCLC
786-0 renal = test system: 786-0 renal
COLO 205 colon = test system: COLO 205 colon

| Structure (SMILES) | growth (NCI-H23 lung) | growth (NCI-H226 lung) | growth (NCI-H322M lung) | growth (HOP-62 NSCLC) | growth (NCI-H460 lung) | growth (HOP-92 NSCLC) | growth (NCI-H522 lung) | growth (A549/ATCC NSCLC) | growth (786-0 renal) | growth (COLO 205 colon) |
| --- | --- | --- | --- | --- | --- | --- | --- | --- | --- | --- |
| COC1=C(C)C(=O)c2c(c(CCCl)c3n2CCC3OC(C)=O)C1=O (stereo not given) | -12% (active) | -14.9% (active) | -14.8% (active) | -22.4% (active) | -14.3% (active) | 56.4% | -56.9% (active) | 1.27% (active) | -32.4% (active) | -60% (active) |
| Cc1ccc(-c2cnc3sc(C(=O)NCCc4ccccc4)c(C)n23)cc1 | 95.4% | 78.6% | 91.6% | 89.1% | 102% | 91.1% | 91.7% | 109% | 97.7% | 116% |
| CCCCNc1nc(NN2C(=O)c3cccc4cccc(c34)C2=O)nc(-n2cnc3ccccc32)n1 | 88.7% | 54.9% | 92.7% | 97.4% | 102% | 60.3% | 89.5% | 89.4% | 97.7% | 107% |
| C/C(=C(/c1ccccc1)c1ccc(N2C(=O)c3cccc4c(N5CCN(C)CC5)ccc(c34)C2=O)cc1)c1ccccc1 | 59.7% | 69.6% | 99.9% | 86.1% | 83.3% | 67.4% | 81.5% | 71.1% | 87.6% | 81.1% |
| CNC(=O)c1cc(-n2ccc3cc(NC(=O)c4ccc(N5CCOCC5)c(C(F)(F)F)c4)ccc32)ccn1 | 64% | 51.7% | 91.5% | 62% | 68.4% | 60.5% | 52% | 46.3% | 47.8% | 42.9% |
| Cc1ccc(-c2nc3c(c(-c4ccccc4)nn3-c3ccccc3)c(-c3ccc(O)cc3)c2C#N)cc1 | 67.5% | 80% | 88.5% | 40% | 27.4% | 74.5% | 69.4% | 52.3% | 18.6% | 70.4% |
| COc1ccc([C@H]2c3cc(OC)c(OC)cc3C=C(C=O)C2CO)cc1OC (stereo not given in full) | 62.8% | 80.8% | 97.8% | 62.1% | 69.8% | 36.8% | 32.1% | 80.6% | 45.7% | 45% |
| COc1cc(C(=O)/C=C/c2ccc(OCCCCCC[P+](c3ccccc3)(c3ccccc3)c3ccccc3)cc2)cc(OC)c1OC | -63% (active) | -29.2% (active) | -23.1% (active) | -62.2% (active) | -73.6% (active) | -26.2% (active) | -70.4% (active) | -1.89% (active) | -92.4% (active) | -95.3% (active) |
| COc1cccc(Oc2ccccc2NC(=O)CNC(=O)c2cccc3ccccc23)c1 | 31.6% [5 µM] | 53.7% [5 µM] | 32.6% [5 µM] | 35.3% [5 µM] | 6.08% [5 µM] (active) | 31.6% [5 µM] | -10.3% [5 µM] (active) | 26.8% [5 µM] | 28.4% [5 µM] | -13.5% [5 µM] (active) |
| O=CN(SSN(C=O)C1CCCCC1)C1CCCCC1 | 115% | 91.9% | 110% | 95.4% | 125% | 135% | -25.1% (active) | 119% | 105% | 113% |
| Cc1ccc(C(C)C)cc1C(=O)C[n+]1ccccc1 | 113% | 105% | 96.8% | 91.6% | 109% | 100% | 81.7% | 101% | 96.4% | 112% |
| Cc1ccc(-c2nc(N3CCN(CC(=O)Nc4ccc(Cl)cc4)CC3)c3ccccc3n2)cc1 | 94% | 92.9% | 91.1% | 103% | 98.4% | 114% | 83.6% | 77.4% | 92.1% | 102% |
| CC([C@H]1CCC2C3CCC4C[C@@H](NC=O)CC[C@]4(C)C3CC[C@@]21C)N(C)C (stereo not given in full) | 30.2% | 43.2% | -4.46% (active) | -55.5% (active) | -59.3% (active) | 0.955% (active) | 56.5% | 15.9% | -88.4% (active) | -83.4% (active) |
| COc1cc(Nc2cn[nH]c2-c2ccc(Cl)cc2)cc(OC)c1OC | 6.84% (active) | 65.2% | 79.7% | 36.7% | 33.2% | 50.7% | 21.7% | 51% | 53.5% | 37.6% |
